Experimental data: PubChem BioAssay (EPA / NIEHS)
Values joined by “and” are separate entries in the source; they are usually repeats but may differ in a detail not shown here. Equal entries are not always repeated. Some structures have more than one record in an assay (separate samples or runs), and their calls can disagree. Active and inactive are the calls of the source. How the source made its calls: active means hit-call score of the fitted dose curve at least 0.9, where 1 is the maximum; inactive means score below 0.9.

Experiments:
[1] = read-out: Matrix Metallopeptidase 1 (MMP1), MMP1 (gene 4312); assay: BSK_BE3C_MMP1: BioMAP Diversity Plus: BE3C Assay for Matrix Metallopeptidase 1 (MMP1) Biomarker Activity (AID 2283024); settings: primary human bronchial epithelial cells; actives raise or lower the signal
In short: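 Primary human bronchial epithelial cells were dosed with test chemicals, and MMP1 levels were measured by ELISA 24 h later. Data were fitted bidirectionally against DMSO as the negative control and activity baseline.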

[2] = BSK_3C_Vis: BioMAP Diversity Plus: 3C Assay for Morphology Visualization (AID 2283025); settings: primary human endothelial cells (HUVEC);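 further: fitted both ways so gain or loss versus DMSO counts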
In short: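 Human umbilical vein endothelial cells in the 3C system were imaged by light microscopy 24 h after chemical dosing to record cell morphology. Activity was fitted bidirectionally against DMSO as negative control and baseline; the endpoint serves as a background control.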

[3] = read-out: Pselectin, SELP (gene 6403); assay: BSK_4H_Pselectin: BioMAP Diversity Plus: 4H Assay for Pselectin Biomarker Activity (AID 2283026); settings: primary human endothelial cells (HUVEC); actives raise or lower the signal
In short: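 Primary human umbilical vein endothelial cells were exposed to test chemical for 24 h, then cell-surface P-selectin was quantified by ELISA. Activity was fitted bidirectionally against DMSO as negative control and baseline.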

[4] = BSK_BE3C_SRB: Viability Assessment in the BioMAP Diversity Plus: BE3C Assay (AID 2283028); settings: primary human bronchial epithelial cells;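 on AC50: fitted both ways so AC50 may mark signal gain or loss versus DMSO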
In short: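 Human primary bronchial epithelial cells were exposed to test chemicals for 24 h. Total protein in parallel cultures was then measured by staining with 0.1% sulforhodamine B after 10% TCA fixation, with absorbance read at 560 nm. Activity was fitted bidirectionally against DMSO.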

[5] = read-out: Thrombomodulin, THBD (gene 7056); assay: BSK_3C_Thrombomodulin: BioMAP Diversity Plus: 3C Assay for Thrombomodulin Biomarker Activity (AID 2283029); settings: primary human endothelial cells (HUVEC); actives raise or lower the signal
In short: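 Primary human umbilical vein endothelial cells (3C system) were exposed to chemical for 24 h, then thrombomodulin levels were measured by ELISA. Activity was fitted bidirectionally against the DMSO negative control as baseline.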

[6] = read-out: Urokinase-type plasminogen activator receptor (uPAR), PLAUR (gene 5329); assay: BSK_4H_uPAR: BioMAP Diversity Plus: 4H Assay for Urokinase-type plasminogen activator receptor (uPAR) Biomarker Activity (AID 2283030); settings: primary human endothelial cells (HUVEC); actives raise or lower the signal
In short: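 Primary human umbilical vein endothelial cells were exposed to chemical for 24 h before cell-surface uPAR was quantified by ELISA. Activity was fitted bidirectionally against the DMSO negative control baseline.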

[7] = read-out: Vascular endothelial growth factor receptor 2 (Homo sapiens) (UniProt P35968); assay: BSK_4H_VEGFRII: BioMAP Diversity Plus: 4H Assay for Vascular endothelial growth factor receptor 2 (VEGFR2) Biomarker Activity (AID 2283031); settings: primary human endothelial cells (HUVEC); actives raise or lower the signal;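 on AC50: cell-surface VEGFR2 protein level quantified by ELISA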
In short: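 Primary human umbilical vein endothelial cells in the BioMAP 4H system were dosed with test chemical, and 24 h later VEGFRII was measured by ELISA. Activity was fitted bidirectionally against DMSO as negative control and baseline.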

[8] = read-out: Human Leukocyte Antigen - DR isotype (HLADR), HLA-DRA (gene 3122); assay: BSK_BE3C_HLADR: BioMAP Diversity Plus: BE3C Assay for Human Leukocyte Antigen - DR isotype (HLADR) Biomarker Activity (AID 2283032); settings: primary human bronchial epithelial cells; actives raise or lower the signal
In short: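 Human primary bronchial epithelial cells in the BE3C system were exposed to chemicals for 24 h, after which HLA-DR levels were quantified by ELISA. Activity was fitted bidirectionally, gain or loss of signal, against DMSO as negative control and baseline.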

[9] = read-out: Vascular cell adhesion molecule 1 (VCAM1), VCAM1 (gene 7412); assay: BSK_4H_VCAM1: BioMAP Diversity Plus: 4H Assay for Vascular cell adhesion molecule 1 (VCAM1) Biomarker Activity (AID 2283033); settings: primary human endothelial cells (HUVEC); actives raise or lower the signal
In short: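 Primary human umbilical vein endothelial cells were exposed to chemicals for 24 h, after which VCAM-1 was quantified by ELISA. Responses were fitted bidirectionally against DMSO as negative control and activity baseline.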

[10] = BSK_4H_SRB: Viability Assessment in the BioMAP Diversity Plus: 4H Assay (AID 2283027); settings: primary human endothelial cells (HUVEC);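 further: cells exposed to compound for 24 h before staining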
In short: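 Human umbilical vein endothelial cells, 24 h after chemical dosing; total protein measured by 0.1% sulforhodamine B staining after 10% TCA fixation, read at 560 nm. Bidirectional fitting against DMSO.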

Measured: AC50

O=P(OCC(Br)CBr)(OCC(Br)CBr)OCC(Br)CBr (centres undefined)
active: [1] 3.88 µM | [2] 12.4 µM | [9] 3.69 µM
not listed: [10]
inactive: all other assays above

CCOP(=S)(OCC)SCn1nnc2ccccc2c1=O
not listed: [7]
inactive: all other assays above

CCOC(=O)c1ccccc1C(=O)OCC
not listed: [7]
inactive: all other assays above

O=P1(N(CCCl)CCCl)NCCCO1 (centres undefined)
not listed: [10]
inactive: all other assays above

O=P(Oc1ccccc1)(Oc1ccccc1)Oc1ccccc1
inactive: [1] | [4] | [5] | [7]
active: [2] 37.5 µM | [3] 33.2 µM | [6] 29.9 µM | [9] 26.8 µM

CCOP(=S)(OCC)SCSCC
not listed: [7]
inactive: all other assays above

Cc1cccc(N)c1
not listed: [7]
inactive: all other assays above

COP(N)(=S)OC
not listed: [10]
inactive: all other assays above

CCOP(=S)(S)OCC
not listed: [7]
inactive: all other assays above

Cc1ccc2c(c1N)C(=O)c1ccccc1C2=O
active: [2] 13.6 µM | [8] 5.4 µM
not listed: [7]
inactive: all other assays above

CCCN(CCC)c1c([N+](=O)[O-])cc(C(C)C)cc1[N+](=O)[O-]
active: [7] 20 µM | [8] 5.79 µM | [9] 23.2 µM
not listed: [10]
inactive: all other assays above

CC(Cc1ccc(OCC(=O)O)cc1)NCC(O)c1csc(C(F)(F)F)n1 (centres undefined)
not listed: [10]
inactive: all other assays above

CCCCC(CC)COP(=O)(Oc1ccccc1)Oc1ccccc1 (centres undefined)
active: [1] 1.91 µM | [2] 10.1 µM | [3] 12.3 µM | [5] 3.97 µM | [6] 20 µM | [7] 10.4 µM | [8] 20 µM | [9] 20 µM
inactive: [4]

Cc1ccc(N)cc1N
not listed: [7]
inactive: all other assays above

Cc1c([N+](=O)[O-])cc2c(c1[N+](=O)[O-])C(C)(C)CC2(C)C
active: [2] 37.5 µM | [8] 8.05 µM
not listed: [7]
inactive: all other assays above

Nc1ccc(Cl)cc1
not listed: [10]
inactive: all other assays above

OCC(F)(F)OC(F)(F)C(F)(F)OC(F)(F)CO
not listed: [2]
inactive: all other assays above

O=C(O)C(F)(F)C(F)(F)C(=O)O
not listed: [2] | [7] | [10]
inactive: all other assays above

CCCCCCCc1ccc(O)cc1
active: [1] 37.5 µM | [2] 22.3 µM | [3] 30.9 µM | [4] 38.1 µM | [6] 38.4 µM | [8] 32.1 µM | [9] 35.1 µM
inactive: [5]

O=[N+]([O-])c1ccc(Cl)c(Cl)c1
not listed: [7] | [10]
inactive: all other assays above

C=CC(=O)OCC(F)(F)C(F)F
active: [3] 19.2 µM | [5] 8.19 µM | [8] 44.9 µM | [9] 38.9 µM and 30 µM
inactive: [1] | [3] | [10] | [4] | [5] | [6] | [7] | [8]

CN(C)C(=O)Cl
not listed: [7] | [10]
inactive: all other assays above

Nc1ccc([N+](=O)[O-])cc1Cl
not listed: [7] | [10]
inactive: all other assays above

c1ccc(OP(Oc2ccccc2)Oc2ccccc2)cc1
not listed: [7] | [10]
inactive: all other assays above

CC(O)C(F)(F)C(F)(F)F (centres undefined)
not listed: [2] | [7] | [10]
inactive: all other assays above

O=C(O)C(F)(F)OC(F)(F)C(F)(F)OC(F)(F)C(=O)O
not listed: [2]
inactive: all other assays above

CC(C)(C)c1ccccc1OP(=O)(Oc1ccccc1)Oc1ccccc1
inactive: [4]
active: [1] 5.01 µM | [2] 20 µM | [3] 20 µM | [5] 20 µM | [6] 34.4 µM | [8] 2.85 µM | [9] 20 µM

ClC(Cl)(Cl)c1ccccc1
not listed: [7] | [10]
inactive: all other assays above

c1ccc2c(c1)sc1ccccc12
not listed: [7] | [10]
inactive: all other assays above

O=C(O)C(F)(F)OC(F)(F)C(F)(F)OC(F)(F)F
not listed: [2] | [7]
inactive: all other assays above

O=S(=O)(F)C(F)(F)C(F)(F)C(F)(F)C(F)(F)C(F)(F)C(F)(F)C(F)(F)C(F)(F)F
not listed: [2] | [7]
inactive: all other assays above

COP(=O)(CCC(=O)NCO)OC
not listed: [2] | [7] | [10]
inactive: all other assays above

NC(=O)C(F)(F)C(F)(F)F
not listed: [2]
inactive: all other assays above

c1cc2c3c(cccc3c1)CC2
not listed: [7] | [10]
inactive: all other assays above

COC(=O)C(F)(F)C(F)(F)OC(F)(C(F)(F)F)C(F)(F)OC(F)=C(F)F (centres undefined)
active: [1] 1.48 µM and 2.55 µM
not listed: [2] | [7] | [10]
inactive: all other assays above

CCCCN(CCCC)SN(C)C(=O)Oc1cccc2c1OC(C)(C)C2
active: [2] 37.5 µM | [3] 20.2 µM | [6] 37.1 µM | [9] 30.4 µM
inactive: [1] | [4] | [5] | [8]

O=C(O)C=CC(F)(C(F)(F)F)C(F)(F)F
not listed: [2] | [7]
inactive: all other assays above

OCC(F)(F)OC(F)(F)C(F)(F)OC(F)(F)C(F)(F)OC(F)(F)F
active: [3] 52.2 µM and 44.9 µM | [6] 50.3 µM and 44.6 µM
inactive: [1] | [4] | [5] | [8] | [9]

CCOP(=S)(NC(C)C)Oc1ccccc1C(=O)OC(C)C (centres undefined)
not listed: [7] | [10]
inactive: all other assays above

O=C(O)C(Cl)Cl
not listed: [7] | [10]
inactive: all other assays above

[N-]=[N+]=[N-]
not listed: [7] | [10]
inactive: all other assays above

O=C(O)C1C(C(=O)O)C2(Cl)C(Cl)=C(Cl)C1(Cl)C2(Cl)Cl (centres undefined)
not listed: [7] | [10]
inactive: all other assays above

ClC1=C(Cl)C2(Cl)C3C(Cl)C(Cl)CC3C1(Cl)C2(Cl)Cl (centres undefined)
active: [1] 14.4 µM | [2] 37.3 µM | [3] 24.7 µM | [6] 38 µM | [8] 15.2 µM | [9] 27.3 µM
inactive: [4] | [5]

CCC(C)(C)c1ccc(O)cc1
not listed: [7] | [10]
inactive: all other assays above
